Measured values reported in PubChem BioAssay.
Activity calls are given as the source filed them.

What was measured:
[1] = small molecules captured by biotinylated probe aFSTL3 – biochemical, small-molecule microarray, fluorescence 635/667, stem cell growth factor project, primary screen (AID 1064); conditions: higher = more signal;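 further: measures binding of the biotinylated anti-FSTL3 antibody to printed compounds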
[2] = binders from COS7 lysate, DM2A8 probe, primary screen, torsin A project, cell lysate, small-molecule microarray, fluorescence 635/667 (AID 1065); conditions: higher = more signal, COS7 lysate expressing mutant human TOR1A
[3] = small molecules captured by biotinylated probe aFGF2 – biochemical, small-molecule microarray, fluorescence 635/667, stem cell growth factor project, primary screen (AID 1067); conditions: higher = more signal;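 further: measures binding of biotinylated aFGF2 protein to printed compounds on slides; z-score merges feature fluorescence and signal-to-noise across triplicate slides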
[4] = small molecules captured by biotinylated probe aFGF10 – biochemical, small-molecule microarray, fluorescence 635/667, stem cell growth factor project, primary screen (AID 1071); conditions: higher = more signal;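 further: score merges 667 nm spot intensity and signal to noise from triplicate slides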
[5] = target: Neurogenic locus notch homolog protein 2 (Homo sapiens) (UniProt Q04721); assay: small molecules binding Notch2 protein – biochemical, small-molecule microarray, 635 nm fluorescence, stem cell growth factors, primary screen (AID 1073); conditions: higher = more signal
[6] = target: Pro-neuregulin-1, membrane-bound isoform (Homo sapiens) (UniProt Q02297); assay: small molecules binding neuregulin-1 protein – biochemical, small-molecule microarray, fluorescence 635/667, psychiatric disease protein project, primary screen (AID 1075); conditions: NRG1 binding, 635 nm fluorescence, higher = more signal;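 further: score combines 667 nm spot fluorescence with signal to noise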
[7] = test system: Neuregulin-1 EGF-like domain; assay: small molecules binding NRG1 EGF domain – biochemical, small-molecule microarray, 635 nm fluorescence, primary screen (AID 1081); conditions: higher = more signal;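 further: binding of the protein to compounds printed on small-molecule microarray slides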
[8] = FRG1 expression reporter modulators in myotubes – cell-based, C2C12 myotubes, firefly/Renilla luciferase, luminescence, FRG1 inhibition for FSHD, primary screen (AID 1084); conditions: FRG1 promoter luciferase, higher = more signal, called active from +8 up or from −8 down
[9] = small molecules captured by biotinylated probe aFST – biochemical, small-molecule microarray, fluorescence 635/667, stem cell growth factor project, primary screen (AID 1086); conditions: higher = more signal;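 further: score merges 667 nm fluorescence with signal-to-noise of each printed compound spot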
[10] = binders of probe aHhip on microarray, primary screen, stem cell growth factor project, biochemical, small-molecule microarray, fluorescence 635/667 (AID 1087); conditions: higher = more signal;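 further: score merges spot fluorescence at 667nm with spot signal to noise ratio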
[11] = test system: PRMT1 (protein arginine N-methyltransferase 1); assay: small molecules binding arginine methyltransferase PRMT1 – biochemical, small-molecule microarray, 635 nm fluorescence, primary screen (AID 1088); conditions: higher = more signal;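 further: binding of Prmt1 protein to compounds spotted on small-molecule microarray slides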
[12] = growth effects on S. cerevisiae YJM789 – YJM789 clinical isolate, OD600, 24 h, basal, primary screen (AID 1089); conditions: higher = more signal, called active from +8 up or from −8 down;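 further: growth of clinical yeast isolate S. cerevisiae YJM 789 seeded 1000 cells per well; test concentration not given here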
[13] = S. pombe growth modifiers, basal conditions – strain 972, OD600, 24 h, no modulator, primary screen (AID 1090);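 further: basal condition with compound alone and no growth modifier present; test concentration not given here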; conditions: S. pombe 972 growth, higher = more signal, called active from +8 up or from −8 down
[14] = budding yeast growth modifiers under rapamycin – strain BY4716, OD600, 96 h, primary screen (AID 1091); further: test concentration not given here; conditions: S. cerevisiae BY4716 + rapamycin, higher = more signal, called active from +8 up or from −8 down
[15] = target: Torsin-1A-interacting protein 2 (Homo sapiens) (UniProt Q8NFQ8); assay: small molecules binding lysate-expressed LULL1 – cell lysate, human LULL1 lysate, 635/667 nm fluorescence, primary screen (AID 1092); conditions: small-molecule microarray, hLULL1 lysate binding, 635 nm fluorescence; higher = more signal;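 further: probe is lysate of COS7 cells overexpressing human LULL1; score merges per-feature 667 nm fluorescence with signal-to-noise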
[16] = optical density change of DRC41 E. coli – strain DRC41, OD650, 24 h, E. coli filamentation project, primary screen (AID 1093);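 further: MC1000 strain lacking acrAB efflux and sulA so SOS filamentation is blocked; test concentration not given here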; conditions: E. coli DRC41 growth, higher = more signal, called active from +8 up or from −8 down
[17] = probe aLefty2 binding to arrayed compounds – biochemical, biotinylated probe, 635/667 nm fluorescence, primary screen (AID 1094); conditions: small-molecule microarray, higher = more signal;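 further: score merges spot fluorescence near 667 nm with spot signal-to-noise ratio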
[18] = test system: Noggin (protein binding on small-molecule microarray); assay: small molecules binding Noggin protein – biochemical, 635/667 nm fluorescence, primary screen (AID 1095); conditions: 635 nm fluorescence, higher = more signal;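 further: score merges 667 nm feature fluorescence with signal to noise over triplicate slides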
[19] = target: Neurogenic locus notch homolog protein 3 (Homo sapiens) (UniProt Q9UM47); assay: small molecules binding NOTCH3 protein – biochemical, 635/667 nm fluorescence, primary screen (AID 1096); conditions: small-molecule microarray, 635 nm fluorescence, higher = more signal
[20] = probe aEGFR binding to arrayed compounds – biochemical, biotinylated probe, 635/667 nm fluorescence, primary screen (AID 1097); conditions: small-molecule microarray, higher = more signal;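 further: probe is a biotinylated anti-EGFR antibody binding compounds printed on slides; score combines fluorescence near 667 nm and signal to noise of each spot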

Torsin-1A-interacting protein 2 (Homo sapiens), sequence (Q8NFQ8 whole entry, looked up): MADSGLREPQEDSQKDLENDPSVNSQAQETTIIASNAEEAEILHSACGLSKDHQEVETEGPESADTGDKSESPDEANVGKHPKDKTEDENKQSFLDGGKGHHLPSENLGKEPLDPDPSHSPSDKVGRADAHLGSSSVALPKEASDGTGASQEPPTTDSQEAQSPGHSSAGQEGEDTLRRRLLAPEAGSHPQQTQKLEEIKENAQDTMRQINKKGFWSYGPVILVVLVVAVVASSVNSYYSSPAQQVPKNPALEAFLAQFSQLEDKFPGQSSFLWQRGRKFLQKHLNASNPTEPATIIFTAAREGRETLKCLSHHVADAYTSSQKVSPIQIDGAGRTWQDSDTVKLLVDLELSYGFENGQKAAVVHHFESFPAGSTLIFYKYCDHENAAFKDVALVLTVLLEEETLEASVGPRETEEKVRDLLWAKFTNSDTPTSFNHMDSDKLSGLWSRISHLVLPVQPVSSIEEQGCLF
Pro-neuregulin-1, membrane-bound isoform (Homo sapiens), sequence (Q02297 whole entry, looked up, the tested form may be a part, canonical isoform): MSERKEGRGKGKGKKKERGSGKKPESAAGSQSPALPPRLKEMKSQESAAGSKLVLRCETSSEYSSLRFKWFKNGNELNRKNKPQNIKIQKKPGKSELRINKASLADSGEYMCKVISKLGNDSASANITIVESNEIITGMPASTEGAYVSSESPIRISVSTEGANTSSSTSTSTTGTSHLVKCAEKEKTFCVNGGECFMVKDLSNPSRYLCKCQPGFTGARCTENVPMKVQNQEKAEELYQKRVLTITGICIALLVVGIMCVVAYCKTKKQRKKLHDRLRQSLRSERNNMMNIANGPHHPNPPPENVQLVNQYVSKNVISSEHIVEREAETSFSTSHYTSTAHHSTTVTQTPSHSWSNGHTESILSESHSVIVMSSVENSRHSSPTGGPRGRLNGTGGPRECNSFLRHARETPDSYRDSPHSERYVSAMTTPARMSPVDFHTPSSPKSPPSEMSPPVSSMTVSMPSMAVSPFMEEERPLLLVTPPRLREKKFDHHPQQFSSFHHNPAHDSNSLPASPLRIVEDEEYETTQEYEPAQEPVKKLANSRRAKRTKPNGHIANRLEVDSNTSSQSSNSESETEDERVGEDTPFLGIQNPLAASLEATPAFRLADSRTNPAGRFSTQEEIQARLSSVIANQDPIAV
Neurogenic locus notch homolog protein 2 (Homo sapiens), sequence (Q04721 whole entry, looked up, canonical isoform): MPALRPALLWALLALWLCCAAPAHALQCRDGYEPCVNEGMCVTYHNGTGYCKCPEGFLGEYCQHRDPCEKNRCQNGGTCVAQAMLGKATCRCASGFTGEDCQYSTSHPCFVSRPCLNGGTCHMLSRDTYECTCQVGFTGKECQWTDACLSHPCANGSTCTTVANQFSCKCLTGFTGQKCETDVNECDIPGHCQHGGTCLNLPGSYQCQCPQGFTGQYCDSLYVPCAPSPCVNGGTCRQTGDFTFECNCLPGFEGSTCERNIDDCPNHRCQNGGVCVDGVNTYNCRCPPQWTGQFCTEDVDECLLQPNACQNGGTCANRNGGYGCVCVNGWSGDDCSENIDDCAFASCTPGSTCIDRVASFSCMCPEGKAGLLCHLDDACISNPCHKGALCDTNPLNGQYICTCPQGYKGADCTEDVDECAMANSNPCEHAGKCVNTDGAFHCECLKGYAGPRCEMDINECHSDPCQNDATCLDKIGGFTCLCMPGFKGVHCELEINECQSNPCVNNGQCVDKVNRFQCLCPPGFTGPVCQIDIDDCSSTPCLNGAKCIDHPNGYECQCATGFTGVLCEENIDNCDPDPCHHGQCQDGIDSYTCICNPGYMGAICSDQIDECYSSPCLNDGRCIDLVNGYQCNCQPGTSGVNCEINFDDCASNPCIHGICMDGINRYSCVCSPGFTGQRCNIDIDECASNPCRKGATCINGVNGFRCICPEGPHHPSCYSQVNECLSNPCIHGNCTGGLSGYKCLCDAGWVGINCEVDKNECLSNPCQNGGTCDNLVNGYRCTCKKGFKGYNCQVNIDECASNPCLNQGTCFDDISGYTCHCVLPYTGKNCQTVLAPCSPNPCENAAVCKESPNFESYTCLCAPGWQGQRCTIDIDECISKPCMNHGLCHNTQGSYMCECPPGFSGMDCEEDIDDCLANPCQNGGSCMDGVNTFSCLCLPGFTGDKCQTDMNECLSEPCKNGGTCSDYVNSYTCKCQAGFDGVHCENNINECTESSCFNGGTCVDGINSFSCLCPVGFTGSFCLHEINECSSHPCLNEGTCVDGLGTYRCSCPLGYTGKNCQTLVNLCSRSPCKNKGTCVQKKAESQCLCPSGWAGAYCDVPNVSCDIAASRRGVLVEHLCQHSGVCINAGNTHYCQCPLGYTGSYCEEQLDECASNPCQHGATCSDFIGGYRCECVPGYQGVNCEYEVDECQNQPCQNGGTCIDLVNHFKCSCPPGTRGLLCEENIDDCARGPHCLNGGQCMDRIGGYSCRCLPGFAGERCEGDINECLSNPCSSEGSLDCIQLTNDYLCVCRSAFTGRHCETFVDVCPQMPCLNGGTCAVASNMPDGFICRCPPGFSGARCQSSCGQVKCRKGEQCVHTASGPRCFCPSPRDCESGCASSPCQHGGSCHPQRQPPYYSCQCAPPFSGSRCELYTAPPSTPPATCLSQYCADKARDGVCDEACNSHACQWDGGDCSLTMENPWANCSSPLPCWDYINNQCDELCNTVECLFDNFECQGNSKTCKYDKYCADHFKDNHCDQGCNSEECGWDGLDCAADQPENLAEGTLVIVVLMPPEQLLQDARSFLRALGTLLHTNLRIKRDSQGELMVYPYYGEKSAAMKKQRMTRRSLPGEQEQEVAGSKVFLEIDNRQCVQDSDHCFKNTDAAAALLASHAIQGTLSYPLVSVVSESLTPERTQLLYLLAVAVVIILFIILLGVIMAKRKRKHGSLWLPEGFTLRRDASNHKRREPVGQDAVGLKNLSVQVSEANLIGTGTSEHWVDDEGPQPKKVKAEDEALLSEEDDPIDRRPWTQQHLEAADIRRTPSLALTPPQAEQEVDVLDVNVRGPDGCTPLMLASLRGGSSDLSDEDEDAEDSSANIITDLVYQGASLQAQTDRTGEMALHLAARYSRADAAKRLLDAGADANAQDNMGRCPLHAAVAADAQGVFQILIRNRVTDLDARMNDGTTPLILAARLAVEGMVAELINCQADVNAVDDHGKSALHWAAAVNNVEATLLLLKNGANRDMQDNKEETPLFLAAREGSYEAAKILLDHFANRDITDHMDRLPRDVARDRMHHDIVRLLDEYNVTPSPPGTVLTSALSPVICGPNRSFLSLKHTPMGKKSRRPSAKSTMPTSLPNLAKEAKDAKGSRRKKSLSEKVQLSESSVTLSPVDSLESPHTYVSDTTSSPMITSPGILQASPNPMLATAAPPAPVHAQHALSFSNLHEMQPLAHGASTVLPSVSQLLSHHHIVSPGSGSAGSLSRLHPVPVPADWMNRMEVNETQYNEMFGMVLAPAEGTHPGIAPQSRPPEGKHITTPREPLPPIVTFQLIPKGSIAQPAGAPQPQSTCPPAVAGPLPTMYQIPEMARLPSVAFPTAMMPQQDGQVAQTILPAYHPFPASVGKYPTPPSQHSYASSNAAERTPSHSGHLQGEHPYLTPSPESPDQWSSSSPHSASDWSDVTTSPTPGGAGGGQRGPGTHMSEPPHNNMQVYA

Row | SMILES | composite z-score [1] | composite z-score [2] | composite z-score [3] | composite z-score [4] | composite z-score [5] | composite z-score [6] | composite z-score [7] | z-score [8] | composite z-score [9] | composite z-score [10] | composite z-score [11] | z-score [12] | z-score [13] | z-score [14] | composite z-score [15] | z-score [16] | composite z-score [17] | composite z-score [18] | composite z-score [19] | composite z-score [20]
1 | COC(=O)CC=C[C@@H](C)[C@@H](C=NOC[C@H]1O[C@H](c2ccccc2)C=C[C@@H]1Oc1ccc(OC)cc1)NS(=O)(=O)c1ccc(C)cc1 | 0.577 | -0.564 | -0.127 | -1.06 | -0.766 | -0.754 | -1.29 | -0.461 (inactive) | -0.0763 | -0.0645 | -1.27 | 0.0204 (inactive) | 0.321 (inactive) | -0.382 (inactive) | -0.744 | -0.513 (inactive) | -0.0785 | -0.882 | -0.939 | -0.195
2 | CC(C)C[C@H](NC(=O)CCC1CC(OC(=O)NCc2cccc3ccccc23)CC2(CCCC(COC(=O)NCc3ccccc3)O2)O1)C(=O)NCC(c1ccccc1)c1ccccc1 (stereo not given in full) | -0.572 | 0.139 | -0.113 | 0.618 | 1.35 | 0.438 | 1.2 | 0.244 (inactive) | 0.289 | 0.238 | 1.56 | -0.852 (inactive) | 0.333 (inactive) | -0.576 (inactive) | 1.97 | 0.94 (inactive) | -0.166 | 1.64 | 1.09 | -0.0333
3 | CCCCc1nc2c(c3c1C[C@H](C)OC3)CN(CCOc1ccccc1)CC2 | -0.43 | 0.575 | -0.149 | 0.414 | 0.882 | 0.363 | 0.881 | -1.55 (inactive) | 0.192 | 0.213 | 1.44 | -2.26 (inactive) | -4.02 (inactive) | 0.574 (inactive) | 1.62 | 0.976 (inactive) | -0.005 | 0.339 | 0.732 | 0.219
4 | CO[C@H]1COC(=O)[C@@H](Cc2ccccc2)NC(=O)[C@@H](C)COC(=O)CCC[C@@H]1C | -0.388 | 0.433 | -0.0319 | 0.286 | 0.106 | -0.203 | -0.361 | -0.224 (inactive) | 0.23 | -0.0391 | 0.231 | -0.875 (inactive) | -0.301 (inactive) | -0.784 (inactive) | -0.502 | 0.17 (inactive) | -0.185 | 0.304 | -0.0051 | -0.0152
5 | CO[C@H]1COC(=O)CC=C[C@H](C)[C@@H](OC)COC(=O)[C@@H](C)COC(=O)CC=C[C@@H]1C | -0.834 | 2.17 | -0.152 | -0.938 | -1.22 | -0.652 | -0.513 | -0.862 (inactive) | 0.0281 | 0.106 | 1.48 | 0.235 (inactive) | -1.41 (inactive) | -0.487 (inactive) | -0.108 | -0.176 (inactive) | -0.235 | 2.04 | -0.399 | -0.0171
